Assay results taken from PubChem BioAssay.
Activity calls are given as the source filed them. Unless noted, no rule for the calls is given here.

Assays:
[1] = compounds binding Alexa647 anti-His antibody – biochemical, small-molecule microarray, 635 nm fluorescence, artefact control for SMM control protein annotation, primary screen (AID 1128); conditions: higher = more signal;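 also: score merges feature fluorescence with signal-to-noise for each printed compound spot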
[2] = test system: Human papillomavirus type 1a E7 protein (residues 1-88); test: HPV1a E7 small-molecule binders, primary screen, biochemical, small-molecule microarray, residues 1-88, 635 nm (AID 1129); conditions: small-molecule microarray binding, fluorescence 635 nm; higher = more signal
[3] = target: Focal adhesion kinase 1 (Homo sapiens) (UniProt Q05397); test: PTK2 protein binding on printed compound slides – biochemical, small-molecule microarray, 635/667 nm fluorescence, BSA, DTT, primary screen (AID 1130); conditions: 635 nm fluorescence, higher = more signal;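 also: composite of spot emission at 667 nm and signal to noise over triplicate slides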
Sequence of Focal adhesion kinase 1 (Homo sapiens) (Q05397 whole entry, looked up): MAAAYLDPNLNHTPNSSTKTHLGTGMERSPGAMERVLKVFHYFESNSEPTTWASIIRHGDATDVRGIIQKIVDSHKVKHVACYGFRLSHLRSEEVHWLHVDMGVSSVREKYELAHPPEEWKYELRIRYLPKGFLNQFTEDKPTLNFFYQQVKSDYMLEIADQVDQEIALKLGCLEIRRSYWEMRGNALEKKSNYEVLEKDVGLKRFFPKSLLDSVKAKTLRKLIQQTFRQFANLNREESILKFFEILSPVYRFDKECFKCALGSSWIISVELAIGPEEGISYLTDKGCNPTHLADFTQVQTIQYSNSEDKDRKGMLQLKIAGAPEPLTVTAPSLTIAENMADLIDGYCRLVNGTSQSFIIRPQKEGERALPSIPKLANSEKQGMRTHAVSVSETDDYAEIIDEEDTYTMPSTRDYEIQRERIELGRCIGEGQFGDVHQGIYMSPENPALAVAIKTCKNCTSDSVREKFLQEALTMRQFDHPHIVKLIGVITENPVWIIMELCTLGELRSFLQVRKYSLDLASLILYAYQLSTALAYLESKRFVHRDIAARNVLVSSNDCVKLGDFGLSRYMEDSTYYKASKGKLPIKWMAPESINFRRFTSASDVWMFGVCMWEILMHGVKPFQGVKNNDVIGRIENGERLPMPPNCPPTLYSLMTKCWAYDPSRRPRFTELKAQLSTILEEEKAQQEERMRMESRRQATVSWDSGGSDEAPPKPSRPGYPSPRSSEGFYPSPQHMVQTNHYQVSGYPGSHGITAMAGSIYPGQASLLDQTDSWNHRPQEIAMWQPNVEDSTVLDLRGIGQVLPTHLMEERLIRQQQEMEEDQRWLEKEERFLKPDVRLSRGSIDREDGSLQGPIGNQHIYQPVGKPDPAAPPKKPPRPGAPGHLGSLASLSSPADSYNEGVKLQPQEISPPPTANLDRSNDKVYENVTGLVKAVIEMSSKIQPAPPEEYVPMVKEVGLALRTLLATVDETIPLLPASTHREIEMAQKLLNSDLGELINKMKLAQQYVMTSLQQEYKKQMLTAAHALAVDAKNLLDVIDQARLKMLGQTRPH

[4] = test system: Fibrinogen (Alexa647-labelled); test: Alexa647-fibrinogen binding to printed small molecules – biochemical, small-molecule microarray, 635/667 nm fluorescence, artefact control for SMM control-protein annotation, profiling panel (AID 1131); conditions: fibrinogen-A647 binding fluorescence, higher = more signal;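 also: z-score merges 667 nm fluorescence with per-spot signal-to-noise over triplicate slides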
[5] = target: Follistatin (Homo sapiens) (UniProt P19883); test: FST protein binding to printed compounds – biochemical, small-molecule microarray, 635/667 nm fluorescence, primary screen (AID 1132); conditions: 635 nm fluorescence, higher = more signal
Sequence of Follistatin (Homo sapiens) (P19883 whole entry, looked up): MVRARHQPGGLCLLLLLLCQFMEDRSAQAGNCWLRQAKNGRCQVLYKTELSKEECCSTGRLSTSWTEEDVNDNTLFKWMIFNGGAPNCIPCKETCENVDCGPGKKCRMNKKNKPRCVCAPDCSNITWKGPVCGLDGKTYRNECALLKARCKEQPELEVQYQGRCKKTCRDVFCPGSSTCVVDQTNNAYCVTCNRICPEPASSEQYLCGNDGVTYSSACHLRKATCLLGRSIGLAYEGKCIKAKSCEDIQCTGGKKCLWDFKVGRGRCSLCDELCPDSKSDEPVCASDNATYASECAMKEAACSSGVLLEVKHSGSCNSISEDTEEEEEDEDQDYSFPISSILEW

[6] = target: Fibroblast growth factor 2 (Homo sapiens) (UniProt P09038); test: basic fibroblast growth factor binding to printed compounds – biochemical, small-molecule microarray, 635/667 nm fluorescence, primary screen (AID 1133); conditions: FGF2, fluorescence 635/667, higher = more signal
Sequence of Fibroblast growth factor 2 (Homo sapiens) (P09038 whole entry, looked up): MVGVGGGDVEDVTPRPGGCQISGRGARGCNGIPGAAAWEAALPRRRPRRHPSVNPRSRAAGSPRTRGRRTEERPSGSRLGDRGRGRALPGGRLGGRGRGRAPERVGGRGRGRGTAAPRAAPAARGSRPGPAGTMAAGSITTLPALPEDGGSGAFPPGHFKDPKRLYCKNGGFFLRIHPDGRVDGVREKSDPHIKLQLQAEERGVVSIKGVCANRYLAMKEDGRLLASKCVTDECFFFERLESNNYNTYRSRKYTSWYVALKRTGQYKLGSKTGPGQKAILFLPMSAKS

[7] = JC-1 mitochondrial potential readout, lung cancer cells – cell-based, A549, JC-1 fluorescence, basal, 24 h, 100 nL, profiling panel (AID 1138); conditions: higher = more signal;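 also: A549 lung adenocarcinoma cells under basal conditions with no added stimulus; test concentration not given here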
Lefty1 = Lefty1 protein binding to printed compounds – biochemical, small-molecule microarray, 635/667 nm fluorescence, primary screen (AID 1139); conditions: fluorescence 635/667, higher = more signal
[8] = test system: wheat germ agglutinin (Triticum aestivum), Alexa647-labelled; test: Alexa647-WGA lectin binding to printed small molecules – biochemical, small-molecule microarray, 635/667 nm fluorescence, artefact control for SMM control-protein annotation, profiling panel (AID 1140); conditions: WGA-A647 binding, 635 nm fluorescence, higher = more signal;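 also: score merges 667 nm feature emission with signal to noise over triplicate slides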
[9] = target: Luciferin 4-monooxygenase (Photinus pyralis) (UniProt P08659); test: inhibition of purified Photinus pyralis luciferase – biochemical, luminescence, purified enzyme, 2006 set, primary screen (AID 1141); conditions: purified firefly luciferase, SteadyGlo luminescence, 30 min; higher = more signal, called active from +8 up or from −8 down;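 also: cell-free assay with purified firefly luciferase at 100 ng per well in PBS; test concentration not given here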
Sequence of Luciferin 4-monooxygenase (Photinus pyralis) (P08659 whole entry, looked up): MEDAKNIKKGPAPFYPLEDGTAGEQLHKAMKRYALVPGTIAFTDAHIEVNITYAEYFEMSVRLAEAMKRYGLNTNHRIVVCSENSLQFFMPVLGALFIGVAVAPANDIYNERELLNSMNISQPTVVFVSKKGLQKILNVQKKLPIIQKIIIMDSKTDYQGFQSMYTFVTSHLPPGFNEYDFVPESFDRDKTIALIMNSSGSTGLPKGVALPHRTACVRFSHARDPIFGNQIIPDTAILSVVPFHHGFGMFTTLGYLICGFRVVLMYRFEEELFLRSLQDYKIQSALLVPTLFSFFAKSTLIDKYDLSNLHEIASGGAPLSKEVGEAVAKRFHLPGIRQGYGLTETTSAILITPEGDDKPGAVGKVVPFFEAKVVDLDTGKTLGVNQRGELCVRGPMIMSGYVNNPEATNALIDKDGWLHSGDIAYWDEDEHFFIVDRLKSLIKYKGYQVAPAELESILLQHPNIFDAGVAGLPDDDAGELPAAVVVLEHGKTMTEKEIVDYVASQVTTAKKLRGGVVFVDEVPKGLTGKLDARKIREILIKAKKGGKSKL

[10] = test system: Wnt5a (protein binding on small-molecule microarray); test: small molecules binding Wnt5a protein – biophysical, small-molecule microarray, 635/667 nm fluorescence, primary screen (AID 1142); conditions: 635 nm fluorescence, higher = more signal;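 also: fluorescence read at 667 nm with signal to noise per printed feature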
[11] = ATP-based viability of Huh7 replicon cells – cell-based, CellTiter-Glo luminescence, basal, 48 h, cytotoxicity control for HCV replication inhibitor project, primary screen (AID 1143); conditions: higher = more signal, called active from +8 up or from −8 down;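 also: Huh7 hepatoma cells carrying a hepatitis C replication reporter with no stimulus; test concentration not given here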
[12] = Pseudomonas biofilm growth suppression – PAO1 strain, BacTiter-Glo luminescence, LB-PBS, primary screen (AID 1144); conditions: P. aeruginosa PAO1 biofilm, 12 h, higher = more signal
[13] = basal CRE-LacZ reporter activity in PC12 – cell-based, unstimulated, primary screen (AID 1145); conditions: no forskolin, luminescence, 4.5 h, higher = more signal, called active from +8 up or from −8 down
[14] = forskolin-driven CRE-LacZ activity in PC12 – cell-based, CRE-LacZ reporter, forskolin-stimulated, primary screen (AID 1146); conditions: luminescence, 4.5 h, higher = more signal, called active from +8 up or from −8 down;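 also: PC12 cells with 6xCRE LacZ reporter stimulated by forskolin 10 µM; beta-galactosidase reporter signal reflecting CREB driven transcription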
[15] = target: Streptavidin (Streptomyces avidinii) (UniProt P22629); test: compounds binding control protein streptavidin – biophysical, small-molecule microarray, 635/667 nm fluorescence, artefact control for SMM compound annotation, primary screen (AID 1147); conditions: higher = more signal;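 also: signal reflects streptavidin binding to arrayed compounds as a control protein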
Sequence of Streptavidin (Streptomyces avidinii) (P22629 whole entry, looked up): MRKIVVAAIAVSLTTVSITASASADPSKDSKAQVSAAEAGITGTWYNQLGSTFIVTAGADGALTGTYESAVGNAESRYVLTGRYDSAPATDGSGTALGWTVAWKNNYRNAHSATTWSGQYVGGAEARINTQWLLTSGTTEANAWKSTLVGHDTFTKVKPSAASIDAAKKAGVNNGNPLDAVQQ

[16] = probe aInhba binding on compound microarray – biochemical, small-molecule microarray, 635/667 nm fluorescence, primary screen (AID 1148); conditions: higher = more signal;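 also: score merges 667nm spot fluorescence with signal-to-noise for antibody binding to printed compounds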
Torsin-1A (Homo sapiens) [17] = target: Torsin-1A (Homo sapiens) (UniProt O14656); test: TOR1A wild-type binding on microarray – cell lysate, small-molecule microarray, lysate, 635/667 nm, primary screen (AID 1149); conditions: COS7 hTOR1A-WT lysate, 635 nm fluorescence, higher = more signal
Sequence of Torsin-1A (Homo sapiens) (O14656 whole entry, looked up): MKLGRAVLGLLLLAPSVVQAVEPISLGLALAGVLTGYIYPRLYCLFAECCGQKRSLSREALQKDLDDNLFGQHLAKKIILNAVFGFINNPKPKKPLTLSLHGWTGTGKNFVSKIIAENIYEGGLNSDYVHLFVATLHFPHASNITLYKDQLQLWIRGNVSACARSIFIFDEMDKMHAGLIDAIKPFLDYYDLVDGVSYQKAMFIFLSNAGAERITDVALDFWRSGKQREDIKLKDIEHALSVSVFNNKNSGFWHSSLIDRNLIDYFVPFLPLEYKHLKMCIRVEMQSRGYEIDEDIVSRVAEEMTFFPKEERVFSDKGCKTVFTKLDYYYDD

Torsin-1A (Homo sapiens) [18] = target: Torsin-1A (Homo sapiens) (UniProt O14656); test: torsin A mutant lysate binding on microarrays – cell lysate, small-molecule microarray, COS7 lysate, 635/667 nm fluorescence, primary screen (AID 1150); conditions: COS7 hTOR1A mutant lysate, 635 nm fluorescence, higher = more signal;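 also: score pools 667 nm emission and signal to noise measuring lysate protein binding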
[19] = test system: Sonic hedgehog protein (Shh); test: Sonic hedgehog microarray binding compounds – biochemical, small-molecule microarray, 635/667 nm fluorescence, primary screen (AID 1151); conditions: 635 nm fluorescence, higher = more signal;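 also: Shh protein binding to compounds spotted on small-molecule microarray slides; score combines spot fluorescence intensity with signal-to-noise across triplicate slides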

Compound	composite z-score [1]	composite z-score [2]	composite z-score [3]	composite z-score [4]	composite z-score [5]	composite z-score [6]	z-score [7]	composite z-score (Lefty1)	composite z-score [8]	z-score [9]	composite z-score [10]	z-score [11]	z-score [12]	z-score [13]	z-score [14]	composite z-score [15]	composite z-score [16]	composite z-score (Torsin-1A (Homo sapiens) [17])	composite z-score (Torsin-1A (Homo sapiens) [18])	composite z-score [19]
COCCOC(=O)N1C(=O)[C@@]2(c3cc(C#CC4(O)CCCCCC4)ccc31)[C@H](C(=O)N1CCN(c3ncccn3)CC1)[C@H]1C(=O)O[C@H](c3ccccc3)[C@H](c3ccccc3)N1[C@@H]2c1ccccc1OCCO	1.29	1.18	1.1	0.821	1.28	1.37	-1.04	0.883	0.321	-0.348 (inactive)	0.329	-2.56 (inactive)	0.884 (inactive)	0.204 (inactive)	1.22 (inactive)	0.0715	0.258	0.835	0.577	1.52
COc1cc(NN2C(C(O)c3cc(OC)c(OC)c(OC)c3)C=CC3C(=O)N(c4ccccc4)C(=O)C32)cc(OC)c1OC (stereo not given)	1.41	1.27	0.6	1.04	1.28	1.56	-0.609	0.133	0.848	-0.771 (inactive)	0.582	-2.99 (inactive)	-0.24 (inactive)	0.243 (inactive)	-0.0967 (inactive)	1.8	0.867	-0.152	0.816	-0.317
COC(=O)C1N=C(c2ccc(OCCCO)cc2)N(c2ccccc2)O1 (stereo not given)	1.91	1.15	-0.0976	0.992	1.33	1.76	1.8	0.156	1.29	-7.36 (inactive)	0.924	0.255 (inactive)	-0.787 (inactive)	0.353 (inactive)	0.0512 (inactive)	0.562	0.308	0.654	0.328	0.664
O=c1cccc(-c2ccc(F)cc2)o1	0.198	0.734	0.111	-0.191	0.456	0.898	-0.0822	0.571	0.62	1.73 (inactive)	0.0405	0.0779 (inactive)	-0.291 (inactive)	-0.433 (inactive)	1.01 (inactive)	0.386	0.179	0.309	0.0586	0.559
CCCCCN1CC=CC23O[C@@H]4C=CCOC(=O)[C@@H]4[C@H]2C(=O)N(CCO)[C@@H]3C1=O (stereo not given in full)	1.58	-0.22	0.0763	-1.05	-0.693	-0.903	-0.222	-0.306	-0.324	0.056 (inactive)	-0.395	-0.143 (inactive)	1.13 (inactive)	-0.0818 (inactive)	-0.585 (inactive)	-0.958	-0.205	1.17	1.78	-0.456
Cc1ccc([C@H]2C(C(=O)O)=C[C@@H](C(C)(C)C)N2S(=O)(=O)c2ccc(C)cc2)cc1	1.28	1.24	0.664	0.999	0.802	0.557	-0.918	0.367	1.3	1.48 (inactive)	0.285	-0.117 (inactive)	0.62 (inactive)	-0.312 (inactive)	0.134 (inactive)	1.54	0.271	0.0948	0.465	0.347
Cc1ccc(S[C@]2(C(=O)NC(C)C)CC(=O)N(C(C)C)[C@@H]2c2ccc(CO)cc2I)cc1	-0.893	-0.0049	1.58	0.351	-0.077	-0.471	1.28	-0.18	0.169	1.11 (inactive)	-0.0983	-2.59 (inactive)	-0.468 (inactive)	0.324 (inactive)	-0.3 (inactive)	-0.368	-0.15	-1.07	0.885	-0.244
COCCOC(=O)N1C(=O)[C@@]2(c3cc(C#CCC(C(=O)OC)C(=O)OC)ccc31)[C@H](c1ccc(O)cc1)N1[C@H](c3ccccc3)[C@H](c3ccccc3)OC(=O)[C@H]1[C@@H]2C(=O)NC[C@H](O)c1ccccc1	0.135	1.19	0.933	0.8	1.11	-0.011	-0.236	0.222	1.03	1.04 (inactive)	0.295	-2.04 (inactive)	-0.0824 (inactive)	-0.231 (inactive)	-0.196 (inactive)	1.7	-0.0774	0.941	0.468	0.49
CCCCCCCCCCC(O)C1C=CC2C(=O)N(C)C(=O)C2N1Nc1cc(OC)c(OC)c(OC)c1 (stereo not given)	0.255	0.242	0.55	-0.203	-0.763	-1.44	1.06	-0.946	0.458	-0.819 (inactive)	-0.131	-2.56 (inactive)	0.443 (inactive)	0.819 (inactive)	-0.212 (inactive)	0.133	0.0086	-0.534	0.0777	-1.08
